Reference: the supplement of paper PMC10849652
Targets with a hit are over-represented here; the source holds about 8,800 in all. About 0.5% of all pairs of compound and target were hits.

The targets below were run with Cn1cc(-c2ccc3c(c2)CCN3C(=O)Cc2cccc(C(F)(F)F)c2)c2c(N)ncnc21 (assay: log2 fold change, soluble protein after heating vs DMSO (PISA); higher = thermal stabilisation; K562 lysate, 10 uM; active = over 0.2 and 3.5 SD of the protein, either way, in both replicates (recomputed)).
Procedure, shortened: (§1)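 Pellets of K562 cells were dounce-homogenised in PBS pH 7.4 with 1 mM MgCl2, and the crude extract was held at 1 mg/mL protein for a 30 min treatment with 10 μM compound. Aliquots were heated for 3 min over 48°C-58°C and pooled before NP-40 was added to 0.5% at 4°C. The supernatant from 21,000xg for 90 min was quantified by TMTpro 16plex LC-MS/MS with channel sums equalised. Values are reported from duplicates as log-two fold change in thermal stability relative to solvent controls.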

UniProt Q8WUM0, sequence (Q8WUM0 whole entry, looked up): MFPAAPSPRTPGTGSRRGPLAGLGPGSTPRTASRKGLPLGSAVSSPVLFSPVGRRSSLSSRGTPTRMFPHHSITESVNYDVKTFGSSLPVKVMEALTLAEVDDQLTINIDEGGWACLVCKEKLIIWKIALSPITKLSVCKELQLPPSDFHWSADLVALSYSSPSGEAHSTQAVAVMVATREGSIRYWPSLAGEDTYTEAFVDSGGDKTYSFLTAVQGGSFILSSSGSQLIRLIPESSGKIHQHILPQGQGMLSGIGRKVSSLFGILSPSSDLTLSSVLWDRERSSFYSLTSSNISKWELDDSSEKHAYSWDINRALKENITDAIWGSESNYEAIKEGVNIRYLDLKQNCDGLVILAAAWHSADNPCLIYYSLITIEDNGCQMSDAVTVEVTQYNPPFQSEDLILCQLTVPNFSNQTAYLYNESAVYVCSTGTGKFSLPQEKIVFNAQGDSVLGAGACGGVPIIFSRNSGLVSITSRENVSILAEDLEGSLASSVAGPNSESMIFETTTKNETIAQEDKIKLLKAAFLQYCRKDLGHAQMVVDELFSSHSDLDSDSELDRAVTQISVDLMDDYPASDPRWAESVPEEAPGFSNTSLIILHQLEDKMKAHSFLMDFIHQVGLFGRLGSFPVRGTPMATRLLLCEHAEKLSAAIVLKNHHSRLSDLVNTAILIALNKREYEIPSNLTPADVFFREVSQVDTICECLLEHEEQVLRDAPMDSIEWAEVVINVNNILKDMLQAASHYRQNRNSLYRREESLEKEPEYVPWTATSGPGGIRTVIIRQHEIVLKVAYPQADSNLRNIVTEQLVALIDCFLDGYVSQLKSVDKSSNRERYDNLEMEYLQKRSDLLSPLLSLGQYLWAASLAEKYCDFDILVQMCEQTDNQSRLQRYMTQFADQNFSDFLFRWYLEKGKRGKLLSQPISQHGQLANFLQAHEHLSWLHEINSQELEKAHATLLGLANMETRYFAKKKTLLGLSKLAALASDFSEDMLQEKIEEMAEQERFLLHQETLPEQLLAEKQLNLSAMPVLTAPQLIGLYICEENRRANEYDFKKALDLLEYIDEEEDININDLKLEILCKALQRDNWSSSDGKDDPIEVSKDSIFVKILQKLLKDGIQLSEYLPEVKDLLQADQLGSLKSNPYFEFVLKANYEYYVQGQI
UniProt Q9BZD4, sequence (Q9BZD4 whole entry, looked up): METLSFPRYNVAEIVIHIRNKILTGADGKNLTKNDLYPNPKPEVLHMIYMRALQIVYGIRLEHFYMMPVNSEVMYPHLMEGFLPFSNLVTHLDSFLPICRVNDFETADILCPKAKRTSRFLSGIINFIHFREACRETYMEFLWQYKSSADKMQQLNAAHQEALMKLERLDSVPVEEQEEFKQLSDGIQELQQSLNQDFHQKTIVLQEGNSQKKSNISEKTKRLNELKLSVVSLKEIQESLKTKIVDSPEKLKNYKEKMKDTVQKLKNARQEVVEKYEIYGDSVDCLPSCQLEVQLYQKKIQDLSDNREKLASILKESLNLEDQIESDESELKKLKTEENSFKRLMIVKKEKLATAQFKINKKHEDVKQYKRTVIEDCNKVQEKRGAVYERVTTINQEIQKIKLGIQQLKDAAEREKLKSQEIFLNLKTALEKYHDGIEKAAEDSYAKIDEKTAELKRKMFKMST
UniProt Q15003, sequence (Q15003 whole entry, looked up): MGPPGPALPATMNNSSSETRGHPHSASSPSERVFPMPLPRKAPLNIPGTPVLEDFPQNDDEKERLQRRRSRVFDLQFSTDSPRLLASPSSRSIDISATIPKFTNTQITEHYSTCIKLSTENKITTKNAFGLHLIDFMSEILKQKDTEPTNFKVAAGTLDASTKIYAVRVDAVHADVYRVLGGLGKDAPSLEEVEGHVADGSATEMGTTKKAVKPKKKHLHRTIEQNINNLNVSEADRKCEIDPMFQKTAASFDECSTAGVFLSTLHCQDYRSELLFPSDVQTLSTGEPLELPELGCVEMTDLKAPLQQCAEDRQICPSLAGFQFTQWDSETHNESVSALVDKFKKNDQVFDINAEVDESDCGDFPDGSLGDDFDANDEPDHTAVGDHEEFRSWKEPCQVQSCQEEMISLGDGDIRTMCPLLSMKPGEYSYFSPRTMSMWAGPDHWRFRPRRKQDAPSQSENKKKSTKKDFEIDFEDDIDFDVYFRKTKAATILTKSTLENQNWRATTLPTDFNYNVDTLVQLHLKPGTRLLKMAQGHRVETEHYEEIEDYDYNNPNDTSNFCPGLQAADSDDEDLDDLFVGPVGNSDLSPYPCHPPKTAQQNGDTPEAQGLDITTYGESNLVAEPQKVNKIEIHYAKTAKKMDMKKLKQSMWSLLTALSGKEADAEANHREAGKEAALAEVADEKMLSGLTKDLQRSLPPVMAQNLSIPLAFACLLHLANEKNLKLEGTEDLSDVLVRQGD
UniProt Q86UW6, sequence (Q86UW6 whole entry, looked up): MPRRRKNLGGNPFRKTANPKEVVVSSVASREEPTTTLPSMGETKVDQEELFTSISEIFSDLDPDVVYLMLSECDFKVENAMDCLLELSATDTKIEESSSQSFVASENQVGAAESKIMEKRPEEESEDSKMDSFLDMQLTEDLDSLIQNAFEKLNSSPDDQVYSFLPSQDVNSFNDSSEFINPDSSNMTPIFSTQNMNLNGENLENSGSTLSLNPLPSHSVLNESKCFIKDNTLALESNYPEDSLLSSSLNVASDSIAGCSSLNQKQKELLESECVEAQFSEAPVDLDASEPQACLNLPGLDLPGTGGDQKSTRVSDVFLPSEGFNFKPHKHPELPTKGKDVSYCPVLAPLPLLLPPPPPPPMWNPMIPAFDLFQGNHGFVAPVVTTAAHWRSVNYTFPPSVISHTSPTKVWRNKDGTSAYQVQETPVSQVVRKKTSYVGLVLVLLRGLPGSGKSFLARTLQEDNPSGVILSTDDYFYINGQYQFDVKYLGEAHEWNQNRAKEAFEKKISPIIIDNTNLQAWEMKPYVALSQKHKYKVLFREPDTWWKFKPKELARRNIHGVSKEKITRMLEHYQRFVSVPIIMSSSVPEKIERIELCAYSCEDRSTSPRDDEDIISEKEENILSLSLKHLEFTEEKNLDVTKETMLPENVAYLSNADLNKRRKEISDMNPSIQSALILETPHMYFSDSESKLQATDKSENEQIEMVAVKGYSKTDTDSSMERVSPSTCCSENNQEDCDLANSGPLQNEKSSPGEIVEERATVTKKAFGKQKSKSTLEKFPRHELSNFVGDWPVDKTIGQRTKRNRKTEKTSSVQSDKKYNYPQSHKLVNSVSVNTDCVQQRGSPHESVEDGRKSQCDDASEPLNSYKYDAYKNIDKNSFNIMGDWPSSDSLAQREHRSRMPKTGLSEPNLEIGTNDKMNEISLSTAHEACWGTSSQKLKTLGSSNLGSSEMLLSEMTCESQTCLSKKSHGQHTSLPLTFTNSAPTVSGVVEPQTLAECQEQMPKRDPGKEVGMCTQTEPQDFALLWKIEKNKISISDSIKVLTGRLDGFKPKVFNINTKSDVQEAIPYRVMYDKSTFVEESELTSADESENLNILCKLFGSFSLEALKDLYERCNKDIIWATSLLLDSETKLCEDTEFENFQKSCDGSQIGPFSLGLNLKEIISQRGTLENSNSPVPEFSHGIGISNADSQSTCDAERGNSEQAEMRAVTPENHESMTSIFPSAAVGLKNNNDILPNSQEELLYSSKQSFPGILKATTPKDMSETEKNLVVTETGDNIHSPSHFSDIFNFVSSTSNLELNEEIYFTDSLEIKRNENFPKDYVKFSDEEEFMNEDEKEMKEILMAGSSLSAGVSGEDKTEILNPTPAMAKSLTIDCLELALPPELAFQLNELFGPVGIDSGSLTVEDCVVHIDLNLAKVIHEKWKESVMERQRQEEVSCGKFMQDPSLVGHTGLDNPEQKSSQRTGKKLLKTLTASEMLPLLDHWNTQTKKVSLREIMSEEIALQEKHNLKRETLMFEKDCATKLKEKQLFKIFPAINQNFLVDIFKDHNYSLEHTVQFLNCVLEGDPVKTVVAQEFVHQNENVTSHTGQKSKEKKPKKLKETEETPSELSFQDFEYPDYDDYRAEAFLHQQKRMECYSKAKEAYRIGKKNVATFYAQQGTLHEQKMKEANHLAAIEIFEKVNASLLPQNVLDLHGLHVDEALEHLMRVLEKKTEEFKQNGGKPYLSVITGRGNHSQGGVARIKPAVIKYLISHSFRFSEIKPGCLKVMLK
UniProt Q6N063, sequence (Q6N063 whole entry, looked up): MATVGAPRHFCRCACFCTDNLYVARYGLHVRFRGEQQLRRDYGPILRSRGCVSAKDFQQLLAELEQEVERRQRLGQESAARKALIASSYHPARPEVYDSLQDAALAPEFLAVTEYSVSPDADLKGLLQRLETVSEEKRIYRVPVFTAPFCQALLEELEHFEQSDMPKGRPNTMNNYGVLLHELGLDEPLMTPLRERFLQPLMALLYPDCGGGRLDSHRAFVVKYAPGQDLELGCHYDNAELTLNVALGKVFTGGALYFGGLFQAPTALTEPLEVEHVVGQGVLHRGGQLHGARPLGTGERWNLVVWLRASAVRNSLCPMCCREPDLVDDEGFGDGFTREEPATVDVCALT
UniProt Q147X3, sequence (Q147X3 whole entry, looked up): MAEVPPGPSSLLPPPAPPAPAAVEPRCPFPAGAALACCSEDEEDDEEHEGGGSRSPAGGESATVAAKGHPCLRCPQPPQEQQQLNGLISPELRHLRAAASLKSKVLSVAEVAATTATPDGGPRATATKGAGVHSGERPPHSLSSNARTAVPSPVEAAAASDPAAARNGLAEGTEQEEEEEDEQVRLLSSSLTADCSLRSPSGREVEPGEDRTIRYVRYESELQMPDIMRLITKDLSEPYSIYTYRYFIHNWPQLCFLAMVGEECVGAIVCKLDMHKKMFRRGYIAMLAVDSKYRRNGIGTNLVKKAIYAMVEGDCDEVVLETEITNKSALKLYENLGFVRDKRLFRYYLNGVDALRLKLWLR

log2 fold change, inactive:
NBEAL2 (UniProt Q6ZNJ1) 0.029
N4BP2 (UniProt Q86UW6) 0.061
NFKBIE (UniProt O00221) 0.002
MTA3 (UniProt Q9BTC8) -0.017
NFATC4 isoform 2 (UniProt Q14934) -0.041
NAA35 (UniProt Q5VZE5) 0.01
OPA1 isoform 2 (UniProt O60313) 0.018
NAA30 (UniProt Q147X3) -0.005
MYO1C (UniProt O00159) -0.038
NUF2 (UniProt Q9BZD4) 0.017
NCAPH (UniProt Q15003) -0.017

These targets were tested with Cn1cc(CNCC2CCN(c3ncc(C(=O)NO)cn3)CC2)c2ccccc21 [quisinostat] in the same assay as above.
Procedure, shortened: as §1

log2 fold change, inactive:
OGFOD2 (UniProt Q6N063) 0.031
MTA2 (UniProt O94776) -0.062
NDC1 (UniProt Q9BTX1) -0.03
OLA1 (UniProt Q9NTK5) -0.008
OCRL (UniProt Q01968) -0.089
NCAPG2 (UniProt Q86XI2) -0.092
NUP133 (UniProt Q8WUM0) -0.092
NCKAP1L (UniProt P55160) -0.034
MRPL53 (UniProt Q96EL3) 0.02
MRPS12 (UniProt O15235) -0.051
NDUFS1 isoform 2 (UniProt P28331) 0.112
NCOR2 (UniProt C9J0Q5) -0.034
